From PMC10163288
The list is a sample of the results. The true hit rate is not given.

B1: il2ra_site1_2b5i_sap_17_mot_143f78fc0439b137266e145e81963a82_0001_1_af2_000000250_0001_37_51_H_._2548690152cc24afdf538b66510d0e06_0001_0001_0000200012_0000001_0 … (protein)
chain: SSSSDEKYDEVERLFKKALELRRAGKKEEAKEVLEEALKIAEEAKDEKLVEELKRFLELLSSSSS
B2: il2ra_site2_2erj_normal_mot_HHH_b1_00210_af2_000000043_0001_43_57_H_._HHH_b1_00702_0001_0000100006_0000001_0 (protein)
chain: SSSSDREEVEELLKELEEAYEEGDEEKFEELASRASVLIFQIGDFELWSELAELFAKLNKSSSSS
B3: il2ra_site1_2b5i_normal_mot_HHH_b1_08745_af2_000000166_0001_39_57_H_._HHH_b1_02799_0001_0000100008_0000001_0_af2pred_dldesign_0_af2pred (protein)
chain: SSSSSPEGKEVLRLLEEAEAALKAGDEAGARALLEKALEIAKKAKSNLFVKFVEAALKALESSSS
B4: il2ra_site1_1z92_sap_15_mot_HHH_b2_05498_000000253_0001_19_35_H_._HHH_b1_00069_0001_0001500068_0000001_0_0001_af2pred_0001_af2pred_1 (protein)
chain: SEEEEHIRELIEQIPDPELAEAIKKDFEQALERGIPPERVVRALLRAARLDGDPHAEELLEKALR
B5: il2ra_site1_2b5i_sap_11_mot_HHH_b1_06900_af2_000000048_0001_21_36_H_._a1725d017d863e7f4c76c21e96fab134_0001_1_af2_0001_0000100009_0000001_0_0001_af2pred_0001_af … (protein)
chain: SSSSSTLAQKAAELLEEANEADRNGDPEEARKLLEEAEKIAEEAGSKSLLRSIRVALEQLSSSSS
B6: il2ra_site1_1z92_sap_14_mot_HHH_b1_05862_af2_000000270_0001_22_38_H_._HHH_b1_06212_0001_0000200007_0000001_0_0001_af2pred_0001_af2pred_1 (protein)
chain: SSSSSDLEELIEEIARELAEENNDEDLREELEKAAERLKKLGTSHERARKILEKLVKAARSSSSS
B7: il2ra_site2_3nfp_normal_mot_HHH_b2_07840_000000026_0001_18_34_H_._HHH_b1_00954_0001_0000200021_0000001_0 (protein)
chain: SSSSDLEERLRELLEELEELVKEGDEERFREVAREVIQLVYENNDHEAFAKLADLLYLIESSSSS
B8: il2ra_site1_1z92_normal_mot_c9a8daa1dfea21d1414aecde54be4f54_0001_1_af2_000000024_0001_32_46_H_._15f70e71ac3214bf43105af5abf4654e_0001_1_af2_0001_0000300029_000 … (protein)
chain: DEEAARKDLEFALKQGIPPRSVVRAVLLALEHELGDPEEALEVIERAIKLLNDPELEEVVEKLKP
B9: il2ra_site1_2b5i_sap_21_mot_HHH_b2_08159_000000245_0001_1_21_H_._8ad9ac091cb40d3f9ee7ab2e9a3a3379_0001_0001_0000400039_0000001_0_0001_af2pred_0001_af2pred_1 (protein)
chain: SSSSSELLEEAFELLEEADELAKKGNDEEAEKVLREAEELLEKAGNPSLLRLVRAALRLTSSSSS
B10: il2ra_site2_3nfp_normal_mot_HHH_b1_05627_af2_000000038_0001_43_56_H_._HHH_b1_05526_af2_0001_0000100005_0000001_0 (protein)
chain: SSSSDKAEEYVRAAMEAARYALEDGNPEVARRSLELARQLAESLGNEELREEVEELLQELSSSSS
B11: il2ra_site2_2erj_sap_21_mot_HHH_b1_00069_af2_000000103_0001_1_18_H_._HHH_b1_05528_af2_0001_0000500009_0000001_0_0001_af2pred_0001_af2pred (protein)
chain: SSSSDEIRRLYELAEELDKLLLEGDEEKVEELLEELEQLARETNTPSAEKVVRAIEKSLESSSSS
B12: il2ra_site1_2b5i_sap_8_mot_HHH_b2_04131_000000150_0001_1_16_H_._HHH_b2_06569_af2_0001_0000100002_0000001_0_0001_af2pred_dldesign_0_af2pred (protein)
chain: SSSSSSAEEFVNEAIEKAKELKAAGRPDEARRLLKLALKRARKANDADLVARVEALLAELSSSSS
B13: il2ra_site1_1z92_normal_mot_6c2800a769814540b5b47941e710ff28_0001_af2_000000005_0001_35_49_H_._6228ca5b8b091676f337a4c0a06dbe92_0001_0003_0000300038_0000001_0 (protein)
chain: DEFLIEQLLRKIEAGNEESAERIIERLLKNAGIPPEEVERIVEELLKLLKDGDPEEARKLLREAP
B14: il2ra_site2_2erj_sap_28_mot_3b06bd03f1c6bceadc68eab912867b79_0001_000000296_0001_36_50_H_._HHH_b2_07644_af2_0001_0000200004_0000001_0_0001 (protein)
chain: SSSSSDELKRAYELANALMHLVARNDREEFERISEEFEEIVEKLDSRTAREILESLERLISSSSS
B15: il2ra_site2_2erj_sap_26_mot_6c2800a769814540b5b47941e710ff28_0001_000000197_0001_35_49_H_._HHH_b2_05475_0001_0000200011_0000001_0_0001_af2pred_0001_af2pred (protein)
chain: DDEEYIEMWVELAAKRLGVPSVEVETRNGTLHVTVNGTDEAARRVLLAAELAAKAAGLPFETTEE
B16: il2ra_site1_3nfp_sap_15_mot_HHH_b1_05868_af2_000000129_0001_1_19_H_._HHH_b1_04163_af2_0001_0000300017_0000001_0_0001_af2pred_0001_af2pred (protein)
chain: SSSSSWREKAMEAILRAAELANDEELREELEKLLEKLREEGDPRALREAVKLLKEAAKRLSSSSS
B17: il2ra_site2_3nfp_sap_32_mot_HHH_b1_00050_000000292_0001_22_38_H_._HHH_b2_06764_0001_0000600039_0000001_0_0001 (protein)
chain: SSSSDESEEYFEAAFELVRLALEAGDPEAARRLLEMLELVAESQNDPELQRLVEELEEELSSSSS
B18: il2ra_site1_3nfp_sap_18_mot_ems_3hM_2054_af2_000000130_0001_3_20_H_._HHH_b2_07863_0001_0000600021_0000001_0_0001 (protein)
chain: SRILERFVKIARKRGNPEFARVVEILLEVLEQDPRLKRAIDKILFELVSGKLPPEEAEELAKELK
B19: il2ra_site2_3nfp_normal_mot_HHH_b2_05513_000000198_0001_20_37_H_._52c50354b804bec8c3157ba16786ada3_0001_0001_0001000025_0000001_0_af2pred_0001_1_af2pred_swapped (protein)
chain: DDLEERLRRSAELAGDPHDAVVFFIAFLEYELGDPEEAIELALEVAEELGDPELERIIRELRKLP
B20: il2ra_site2_3nfp_normal_mot_HHH_b1_00239_000000199_0001_23_39_H_._HHH_b2_02904_0001_0000200025_0000001_0 (protein)
chain: SSSSNEEILREAAELLLELLEERGDEEELRELEELLEELKRHGDPELQLELYAVLARIYSSSSSS
B21: il2ra_site1_2b5i_normal_mot_3116615af0ee64d731c1c85d8523bf51_0001_000000216_0001_15_32_H_._HHH_b1_07838_af2_0001_0000100001_0000001_0_af2pred_dldesign_0_af2pred (protein)
chain: SSSSSALEKEVEETLAKADELKAAGKRREALEALEKIHKKLSAADAEDLQEKVEKKAKELSSSSS
B22: il2ra_site1_3nfp_normal_mot_eb5a5eebac1e5153f932cc6c3f4b2787_0001_af2_000000065_0001_18_33_H_._HHH_b2_04044_0002_0000100009_0000001_0 (protein)
chain: SSSSSDEEIRERVEELLEEAKHIPDYREASRLVEEAYRLAAELGDPELSELIYRVMREIVSSSSS
B23: il2ra_site1_3nfp_sap_21_mot_HHH_b2_02066_af2_000000034_0001_1_16_H_._c2845cfc7c062bbeb7cd94dd36b2ebbf_0001_af2_0001_0000100001_0000001_0_0001_af2pred_0001_af2pr … (protein)
chain: SSSEEELQELFKLALELHKKLTNPEARQVVIHAMALVARATRTKDPELERRAREAIEEAEELDSS
B24: il2ra_site2_2erj_normal_mot_HHH_b2_06726_000000006_0001_1_16_H_._HHH_b1_04199_0001_0000300043_0000001_1_af2pred_0001_af2pred (protein)
chain: SSSSSSEYREEIEELIEEARRVDEEEAVALLAEAAFLAVRNKDEEIFREVAELSLELYRRSSSSS
B25: il2ra_site2_3nfp_sap_23_mot_347257a5708f0dc4a322ca97a98db719_0001_1_af2_000000210_0001_36_49_H_._796cb09f51c241c629a2416424e53d75_0001_0001_0000100001_0000001_0 … (protein)
chain: SSSSDKEEERVEELLEELKRLIEEGDEEKARRAFAEAAHLIFELNDSELFARLAELALELWSSSS
B26: il2ra_site1_3nfp_sap_17_mot_HHH_b1_01159_af2_000000107_0001_1_20_H_._HHH_b1_00510_0001_0000100012_0000001_0_0001 (protein)
chain: DEEEIRREIEELLEEDPQEAMQFAMKLAHEAMRNNDPELLRVVLEALLKVTGDPSVKKLLEVARR
B27: il2ra_site1_1z92_normal_mot_HHH_b1_03515_000000289_0001_1_19_H_._HHH_b2_04566_af2_0001_0000100001_0000001_0 (protein)
chain: SSSDEEQARRSLERLVEDAVKLAGLSEEQKEKLEELVEELIERGVDFLEAIKLIDELARELSSSS
B28: il2ra_site1_2b5i_sap_13_mot_HHH_b2_07160_000000135_0001_1_14_H_._HHH_b1_04051_0001_0000500030_0000001_1_0001_af2pred_dldesign_0_af2pred (protein)
chain: SSSSSLGRRRRELLERADKAFKAEDYELLKELLKEVKELVEKTKRKSDKAILKLIEEALEESSSS
B29: il2ra_site2_2erj_sap_21_mot_6ec3e94b46d95805cdcdc10c0c108f03_0001_af2_000000040_0001_36_50_H_._HHH_b2_04396_0001_0000200006_0000001_0_0001 (protein)
chain: SSSSSEWEEAARLSVLLLEAARKNDEELLEELRREAEELIKEIKNPAARRYLEFALRDVERSSSS
B30: il2ra_site1_1z92_sap_19_mot_HHH_b2_03511_af2_000000113_0001_41_54_H_._HHH_b2_01993_af2_0001_0000400041_0000001_0_0001 (protein)
chain: DEAEEVIERAIEAVERGDPEEVRRLLEKLIEHTGDPALRFLLEVLERKLEAGNYKAARAILEKSR
B31: il2ra_site2_3nfp_normal_mot_HHH_b2_04451_000000238_0001_21_37_H_._HHH_b1_08573_0001_0000400020_0000001_0 (protein)
chain: SSSDEEERIEELIELVEELIKEGDRTEALQVLLEASELAAKLGDEELARILLELFLLLQEKSSSS

What follows are binders tested against il2ra, P01589 (assay: yeast display titration).
il2ra, P01589, sequence (P01589 whole entry): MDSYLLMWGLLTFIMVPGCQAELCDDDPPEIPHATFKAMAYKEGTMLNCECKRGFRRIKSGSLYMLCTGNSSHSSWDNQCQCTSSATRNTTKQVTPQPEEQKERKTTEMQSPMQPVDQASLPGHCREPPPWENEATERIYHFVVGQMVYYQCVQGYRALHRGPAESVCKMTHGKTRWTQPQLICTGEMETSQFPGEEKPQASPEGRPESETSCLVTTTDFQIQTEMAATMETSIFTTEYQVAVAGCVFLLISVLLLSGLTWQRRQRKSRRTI

Apparent Kd, inactive:
B1 no binding seen, B2 no binding seen, B3 no binding seen, B4 no binding seen, B5 no binding seen, B6 no binding seen, B7 no binding seen, B8 no binding seen, B9 no binding seen, B10 no binding seen, B11 no binding seen, B12 no binding seen, B13 no binding seen, B14 no binding seen, B15 no binding seen, B16 no binding seen, B17 no binding seen, B18 no binding seen, B19 no binding seen, B20 no binding seen, B21 no binding seen, B22 no binding seen, B23 no binding seen, B24 no binding seen, B25 no binding seen, B26 no binding seen, B27 no binding seen, B28 > 487 nM, B29 no binding seen, B30 no binding seen, B31 no binding seen
